The entries come from a sample that favours the strongest signals as a whole.
What was measured:
Assay in all cases: glycan array binding signal (z-score within array); higher = stronger binding
Settings in all cases: glycan notation: IUPAC condensed, linker removed
[1] = molecular target: GlcNAc(b1-3)Gal(b1-4)GlcNAc(b1-3)Gal(b1-4)GlcNAc(b1-2)Man(a1-3)[GlcNAc(b1-3)Gal(b1-4)GlcNAc(b1-3)Gal(b1-4)GlcNAc(b1-2)Man(a1-6)]Man(b1-4)GlcNAc(b1-4)GlcNAc
How it was run: (§1)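 Glycan array data came from 3228 arrays in the Consortium for Functional Glycomics database, and only arrays with an available protein sequence were kept. Glycan names were put into IUPAC-condensed notation, and columns mapping to the same glycan were averaged. The binding signal is a within-array Z-score, averaged across arrays of one protein sequence run at different concentrations or buffers and across linkers. A negative Z-score can be read as non-binding.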

[2] = molecular target: GlcNAc(b1-3)Gal(b1-4)GlcNAc(b1-3)Gal(b1-4)GlcNAc(b1-3)Gal(b1-4)GlcNAc(b1-2)Man(a1-3)[GlcNAc(b1-3)Gal(b1-4)GlcNAc(b1-3)Gal(b1-4)GlcNAc(b1-3)Gal(b1-4)GlcNAc(b1-2)Man(a1-6)]Man(b1-4)GlcNAc(b1-4)[Fuc(a1-6)]GlcNAc
How it was run: as §1

[3] = molecular target: GlcNAc(b1-3)Gal(b1-4)GlcNAc(b1-3)Gal(b1-4)GlcNAc(b1-3)Gal(b1-4)GlcNAc(b1-2)[GlcNAc(b1-3)Gal(b1-4)GlcNAc(b1-3)Gal(b1-4)GlcNAc(b1-3)Gal(b1-4)GlcNAc(b1-6)]Man(a1-6)[GlcNAc(b1-3)Gal(b1-4)GlcNAc(b1-3)Gal(b1-4)GlcNAc(b1-3)Gal(b1-4)GlcNAc(b1-2)Man(a1-3)]Man(b1-4)GlcNAc(b1-4)[Fuc(a1-6)]GlcNAc
How it was run: as §1

[4] = molecular target: GlcNAc(b1-4)GlcNAc(b1-4)GlcNAc(b1-4)GlcNAc(b1-4)GlcNAc(b1-4)GlcNAc
How it was run: as §1

[5] = molecular target: GlcNAc6S(b1-3)Gal(b1-4)GlcNAc
How it was run: as §1

Kdn(a2-3)Gal(b1-4)GlcNAc = molecular target: Kdn(a2-3)Gal(b1-4)GlcNAc
How it was run: as §1

[6] = molecular target: Man(a1-2)Man(a1-6)[Man(a1-3)]Man(a1-6)[Man(a1-2)Man(a1-2)Man(a1-3)]Man
How it was run: as §1

[7] = molecular target: Neu5Ac(a2-3)Gal(b1-3)GlcNAc(b1-2)Man(a1-3)[Neu5Ac(a2-3)Gal(b1-3)GlcNAc(b1-2)Man(a1-6)]Man(b1-4)GlcNAc(b1-4)GlcNAc
How it was run: as §1

[8] = molecular target: Neu5Ac(a2-3)Gal(b1-3)[Fuc(a1-4)]GlcNAc(b1-3)Gal(b1-3)[Fuc(a1-4)]GlcNAc
How it was run: as §1

[9] = molecular target: Neu5Ac(a2-3)Gal(b1-4)GlcNAc(b1-2)[Neu5Ac(a2-3)Gal(b1-4)GlcNAc(b1-6)]Man(a1-6)[Neu5Ac(a2-3)Gal(b1-4)GlcNAc(b1-2)Man(a1-3)][GlcNAc(b1-4)]Man(b1-4)GlcNAc(b1-4)GlcNAc
How it was run: as §1

[10] = molecular target: Neu5Ac(a2-3)Gal(b1-4)GlcNAc(b1-3)Gal(b1-4)GlcNAc(b1-6)[Gal(b1-3)]GalNAc
How it was run: as §1

[11] = molecular target: Neu5Ac(a2-3)[GalNAc(b1-4)]Gal(b1-4)GlcNAc(b1-3)GalNAc
How it was run: as §1

Neu5Ac(a2-6)Gal = molecular target: Neu5Ac(a2-6)Gal
How it was run: as §1

[12] = molecular target: Neu5Ac(a2-6)Gal(b1-3)GlcNAc(b1-3)[Gal(b1-4)GlcNAc(b1-6)]Gal(b1-4)Glc
How it was run: as §1

[13] = molecular target: Neu5Ac(a2-6)Gal(b1-4)GlcNAc
How it was run: as §1

[14] = molecular target: Neu5Ac(a2-6)Gal(b1-4)GlcNAc(b1-2)Man(a1-3)Man(b1-4)GlcNAc(b1-4)GlcNAc
How it was run: as §1

[15] = molecular target: Neu5Ac(a2-6)Gal(b1-4)GlcNAc(b1-2)Man(a1-3)[Neu5Ac(a2-6)Gal(b1-4)GlcNAc(b1-2)Man(a1-6)]Man(b1-4)GlcNAc(b1-4)GlcNAc
How it was run: as §1

[16] = molecular target: Neu5Ac(a2-6)Gal(b1-4)GlcNAc(b1-3)Gal(b1-4)GlcNAc(b1-3)Gal(b1-4)GlcNAc(b1-2)Man(a1-3)[Neu5Ac(a2-6)Gal(b1-4)GlcNAc(b1-3)Gal(b1-4)GlcNAc(b1-3)Gal(b1-4)GlcNAc(b1-2)Man(a1-6)]GalNAc
How it was run: as §1

[17] = molecular target: Neu5Ac(a2-6)Gal(b1-4)GlcNAc(b1-3)GalNAc
How it was run: as §1

[18] = molecular target: Neu5Ac(a2-6)Gal(b1-4)GlcNAc(b1-6)[Gal(b1-3)]GalNAc
How it was run: as §1

Neu5Ac(a2-6)GalNAc = molecular target: Neu5Ac(a2-6)GalNAc
How it was run: as §1

[19] = molecular target: Neu5Ac(a2-6)GlcNAc(b1-4)GlcNAc(b1-4)GlcNAc
How it was run: as §1

Neu5Ac(a2-8)Neu5Ac = molecular target: Neu5Ac(a2-8)Neu5Ac
How it was run: as §1

[20] = molecular target: Neu5Ac(a2-8)Neu5Ac(a2-3)Gal(b1-4)Glc
How it was run: as §1

[21] = molecular target: Neu5Ac(a2-8)Neu5Gc(a2-3)Gal(b1-4)GlcNAc
How it was run: as §1

[22] = molecular target: Neu5Gc(a2-3)Gal(b1-4)GlcNAc(b1-3)Gal(b1-4)GlcNAc(b1-2)Man(a1-3)[Neu5Gc(a2-3)Gal(b1-4)GlcNAc(b1-3)Gal(b1-4)GlcNAc(b1-2)Man(a1-6)]Man(b1-4)GlcNAc(b1-4)GlcNAc
How it was run: as §1

[23] = molecular target: Neu5Gc(a2-8)Neu5Gc(a2-6)Gal(b1-4)GlcNAc
How it was run: as §1

B1: HopZSSI-T (Helicobacter pylori), B5Z6D0 (protein)
chain: MGSSHHHHHHSSGLVPRGSHMENLYFQGEDNGFFISAGYQIGEAAQMVKNTGELKKLSDTYENLSNLLTNFNNLNQAVTNASSPSEINAAIDNLKANTQGLTGEKTNSPAYQAVYLALNAAVGLWNVIAYNVQCGPGNSSQQSVTFEGQPGHNSSSINCNLTGYNNGVSGPLSIDNFKQLNQAYQVLQQALKQGVPVLNNTNQKIEVKVTTQTNGQSSKETTTTTTTNDAQTLLQEASKMIDVLTTNCPWVNHNPGQNGGAPWGLIRQECVSGFATEFSAVTSMIKNAQEIVTQAQSLNANQNNQNAPQDFNPYTSADRAFAQNMLNHAQAQAKILELADQMKKDLNTIPSQFITNYLAACRIDGTTPSQGVTNNTWGAGCAYVEETITALNNSLAHFGTQAEQIKQSELLARTILDFRGSLSTLNSTYNSITTTASNTPNSPFLKNLISQSTNPNNPGGLQAVYQVNQSAYSQLLSATQELGHNPFRRIGLISSQT
Q: How did the “glycan array binding signal (z-score)” value [1] turn out when B1 was run?
A: Its value is 1.48.

Q: What about the “glycan array binding signal (z-score)” value [2] of the same binder?
A: The value was 1.5.

Q: What about the “glycan array binding signal (z-score)” value [3] of the same binder?
A: The value was 1.12.

Q: What about the “glycan array binding signal (z-score)” value [4] of the same binder?
A: Its value is -0.476.

Q: And the “glycan array binding signal (z-score)” value [5]?
A: Its value is -0.089.

Q: What about the “glycan array binding signal (z-score)” value (Kdn(a2-3)Gal(b1-4)GlcNAc) of the same binder?
A: The value was 0.049.

Q: And the “glycan array binding signal (z-score)” value [6]?
A: The value was -0.645.

Q: What about the “glycan array binding signal (z-score)” value [7] of the same binder?
A: Its value is -0.396.

Q: What about the “glycan array binding signal (z-score)” value [8] of the same binder?
A: The value was -0.391.

Q: And the “glycan array binding signal (z-score)” value [9]?
A: Its value is 0.342.

Q: And the “glycan array binding signal (z-score)” value [10]?
A: Its value is 0.966.

Q: And the “glycan array binding signal (z-score)” value [11]?
A: Its value is 0.891.

Q: And the “glycan array binding signal (z-score)” value (Neu5Ac(a2-6)Gal)?
A: The value was 0.007.

Q: And the “glycan array binding signal (z-score)” value [12]?
A: Its value is -0.472.

Q: What about the “glycan array binding signal (z-score)” value [13] of the same binder?
A: Its value is -0.343.

Q: What about the “glycan array binding signal (z-score)” value [14] of the same binder?
A: Its value is -0.42.

Q: And the “glycan array binding signal (z-score)” value [15]?
A: The value was -0.19.

Q: What about the “glycan array binding signal (z-score)” value [16] of the same binder?
A: The value was 0.709.

Q: What about the “glycan array binding signal (z-score)” value [17] of the same binder?
A: Its value is 0.356.

Q: What about the “glycan array binding signal (z-score)” value [18] of the same binder?
A: The value was 3.23.

Q: And the “glycan array binding signal (z-score)” value (Neu5Ac(a2-6)GalNAc)?
A: The value was 2.01.

Q: And the “glycan array binding signal (z-score)” value [19]?
A: The value was -0.141.

Q: What about the “glycan array binding signal (z-score)” value (Neu5Ac(a2-8)Neu5Ac) of the same binder?
A: The value was 0.598.

Q: What about the “glycan array binding signal (z-score)” value [20] of the same binder?
A: The value was -0.031.

Q: And the “glycan array binding signal (z-score)” value [21]?
A: Its value is -0.272.

Q: And the “glycan array binding signal (z-score)” value [22]?
A: The value was 1.53.

Q: What about the “glycan array binding signal (z-score)” value [23] of the same binder?
A: Its value is 0.181.

From the supplement of paper PMC8728848
